From ChEMBL document CHEMBL1157539, “Thousands of chemical starting points for antimalarial lead identification” (Nature, 2010)

test system: Plasmodium falciparum; experiment: GSK_TCMDC: Inhibition of Plasmodium falciparum 3D7 in whole red blood cells, using parasite LDH activity as an index of growth. Test compounds present at 2uM; type: functional

Row | Structure (SMILES) | Inhibition [%]
1 | O=C(N[C@H]1CCN(CCc2ccc(O[C@H]3CCNC3)c(Br)c2)C1)c1ccc(Cl)c(Cl)c1.O=C(O)C(F)(F)F | 100
2 | COc1cccc2c(NN=Cc3cccc(F)c3)ccnc12 | 99
3 | COc1cc(F)c2ncc(Cl)c([C@@H](O)CN3CCC(NCc4cc5c(cn4)OCCO5)CC3)c2c1.Cl | 100
4 | COc1ccc(CNc2ccnc(-n3cnc4cc(C)c(C)cc43)n2)cc1Cl.O=C(O)C(F)(F)F | 100
5 | Cc1cc(NC(=O)NCCN2CCC(NS(=O)(=O)c3ccc(Br)cc3)C2)c2ccccc2n1.O=C(O)C(F)(F)F (stereo unspecified) | 99
6 | Cc1cc(OC(C)C(=O)N2CCc3ccccc32)ccc1Cl (stereo unspecified) | 89
7 | CC1CN(c2cnn(C/C=C/c3ccc(NC(=O)c4ccc([N+](=O)[O-])cc4)cc3)c(=O)c2Cl)CC(C)N1.O=C(O)C(F)(F)F (stereo unspecified) | 96
8 | Cl.O=C(CCCCCCc1ccccc1)Nc1ccc2nc3c(c(NCc4ccccc4)c2c1)CCCC3 | 100
9 | CCCCCCCc1c(C)nc2cc(OC)ccc2c1O | 99
10 | Cl.Cn1ncc2c3c(CCN4CCC(NCc5ccc6c(c5)NC(=O)CO6)CC4)c(Cl)cnc3ccc21 | 100
11 | Cc1cc(NC(=O)Nc2cccc(N(C)C)c2)c2ccccc2n1 | 97
12 | O=C(NCC1CCN(C/C=C/c2ccccc2)CC1)Nc1ccc(Oc2ccccc2)cc1 | 83
13 | O=C(Nc1ccc(Cl)c(-c2nc3ccccc3[nH]2)c1)c1ccc(-c2ccc(Cl)cc2)o1 | 89
14 | CCCNC(=O)CN1CN(c2ccccc2)C2(CCN(C(=O)c3ccc(C(C)(C)C)cc3)CC2)C1=O | 99
15 | c1ccc(-c2cc3cccc(-c4nc5cnccc5[nH]4)c3o2)cc1 | 100
16 | CCCNCc1ccc(-c2ccc(CN(Cc3ccc4c(c3)OCO4)C(=O)Cc3cccnc3)cc2)nc1.O=C(O)C(F)(F)F | 94
17 | O=C(Cc1ccc(-c2ccccc2)cc1)N[C@H]1CCN(Cc2ccc(OCCCN3CCCCC3)cc2)C1 | 99
18 | COc1ccc2nccc([C@@H](O)CN3CCC(NC(=O)Cc4cccc5c(Br)cccc45)CC3)c2c1 | 99

Row | Structure (SMILES) | Inhibition [%]
19 | Fc1ccc2[nH]c(-c3cccc(-c4ccc(CNCc5ccccc5)cc4)c3)nc2c1.O=C(O)C(F)(F)F | 100
20 | CCc1cccc2c(C#N)cn(CC(=O)Nc3ccc(OC)cc3)c12 | 97
21 | Cl.N#Cc1ccc(NC(=O)Nc2ccc3c(c2)CCN(C2CCC2)CC3)cc1 | 96
22 | Cc1ccc(CCOCCCCCNCC(O)c2cc(Cl)c(N)c(Cl)c2)cc1 (stereo unspecified) | 99
23 | O=C(Nc1ccc(Cn2ncc(N3CCCNCC3)c(Cl)c2=O)cc1)Nc1cc(F)cc(C(F)(F)F)c1.O=C(O)C(F)(F)F | 100
24 | CC(Nc1cc(-c2ccccn2)nc(-c2ccccn2)n1)c1ccccc1 (stereo unspecified) | 85
25 | COc1ccc2cc(C(=O)Nc3ccc4c(c3)CCN(C3CCC3)CC4)ccc2c1.O=C(O)C(F)(F)F | 100
26 | NC1CCN(Cc2ccc(-c3cccc(-c4nc5cc(F)ccc5[nH]4)c3)cc2)C1.O=C(O)C(F)(F)F (stereo unspecified) | 100
27 | CCN(Cc1ccccc1)C1CCN(Cc2cc(Br)ccc2O)CC1.O=C(O)C(=O)O | 97
28 | CNCc1ccc2nc(-c3coc(Cc4cc(Cl)ccc4OCC(C)C)n3)[nH]c2c1.Cl | 100
29 | O=C(O)C(F)(F)F.O=S(=O)(NCCN1CCCC1)c1ccc(-c2ccc(CNCc3ccccc3)cc2)s1 | 94
30 | COc1ccc(N2CCN(CCCCNC(=O)c3ccc(NC(=O)c4cc(Cl)cc(Cl)c4)cc3)CC2)c(OC)c1.Cl | 100
31 | CC1(C)N=C(N)N=C(N)C1c1ccc(Cl)c(Cl)c1.Cl (stereo unspecified) | 95
32 | CC(C)(C)C(=O)N1CCN(c2ccc([N+](=O)[O-])c(NC3CC3)c2)CC1 | 95
33 | Fc1ccc2[nH]ccc(=NN=CC=Cc3ccccc3)c2c1 | 96
34 | O=C(N[C@@H](Cc1ccccc1)C(=O)NC1CCCCCC1)c1ccc(O)c(-c2ccc(Cl)c(Cl)c2)c1 | 92
35 | Cn1nccc1C(=O)NCCNCc1ccc(-c2cccc(-c3nc4cc(C(F)(F)F)ccc4[nH]3)c2)cc1.O=C(O)C(F)(F)F | 100
36 | CCCCN(CCCC)/C(=N/C(=N)NCc1ccc(Cl)c(Cl)c1)NCCCCCCN/C(=N\C(=N)NCc1ccc(Cl)c(Cl)c1)N(CCCC)CCCC | 100
